Laboratory results published in PubChem BioAssay (NCI).
This is part of a sample that, as a whole, favours compounds with a hit. Of some 79,000 tested, about 15% had one in any assay. Active and inactive are the calls of the source. No stated cut-off is given here; in the data, active means growth inhibition above about 70%; inactive means the rest.

Assay: NCI Yeast Anticancer Drug Screen. Data for the mlh1 rad18 strain (AID 175)
Details: S. cerevisiae mlh1 rad18 strain growth inhibition, active compounds read high; at 50.0 µM unless noted
In short: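 Yeast w/ defined DNA-repair lesions; compound exposure; growth vs vehicle controls → % inhibition.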

**Q.** With `ClB1NB(Cl)NB(Cl)N1` as the compound, how does the growth inhibition read?
**A.** The growth inhibition was 3.55% (inactive).

**Q.** Which growth inhibition does the source give for `CCOC(=O)c1cc2c(-c3ccccc3)c(-c3ccccc3)c(-c3ccccc3)c(-c3ccccc3)n2n1` here?
**A.** The growth inhibition was -0.4% (inactive).

**Q.** Which growth inhibition does the source give for `COc1ccccc1N=Nc1c(O)n(-c2ccccc2)c(=S)n(-c2ccccc2)c1=O` here?
**A.** Its growth inhibition is 8.9% (inactive).

**Q.** For `COc1ccc(C(=O)/C=C/c2ccc(OCC#N)cc2)cc1OC`, which growth inhibition is on record?
**A.** Its growth inhibition is -54.1% (inactive).

**Q.** With `C/C(=N/O)c1ccncc1` as the compound, how does the growth inhibition read?
**A.** Its growth inhibition is -6.9% (inactive).

**Q.** For `COc1cccc(/C=C/c2cnc3ccccc3n2)c1OC`, which growth inhibition is on record?
**A.** Its growth inhibition is -52.1% (inactive).

**Q.** With `CCc1ccc2nccc(NCCCN(C)C)c2c1[N+](=O)[O-]` as the compound, how does the growth inhibition read?
**A.** Its growth inhibition is 13.5% (inactive).

**Q.** For `CCOC(=O)C(=O)/C(=C/N1C(=O)CC(=O)NC1=S)C(=O)OCC`, which growth inhibition is on record?
**A.** The growth inhibition was -10.6% (inactive).

**Q.** For `CCOC(=O)NNC(=O)Nc1ccc(O[Si](C)(C)C)cc1`, which growth inhibition is on record?
**A.** Its growth inhibition is 10.9% (inactive).

**Q.** For `NC(=O)C1OCOC2C(CO)OCOC12` (centres undefined), which growth inhibition is on record?
**A.** Its growth inhibition is -6.15% (inactive).

**Q.** Which growth inhibition does the source give for `O=C(c1ccccc1)C(Oc1ccccc1)c1ccccc1` (centres undefined) here?
**A.** Its growth inhibition is 60% (inactive).

**Q.** For `NC(=O)CSCC(N)=O`, which growth inhibition is on record?
**A.** The growth inhibition was 22% (inactive).

**Q.** For `COc1ccc(/C=C2\C(=O)Nc3ccccc32)cc1OC`, which growth inhibition is on record?
**A.** The growth inhibition was -4.4% (inactive).

**Q.** Which growth inhibition does the source give for `Cc1cc(C)nc(NS(=O)(=O)c2ccc(NC(=O)c3ccc(Cl)c4c(Nc5ccc(S(=O)(=O)N=C(N)N)cc5)c5ccccc5nc34)cc2)n1` here?
**A.** Its growth inhibition is 31.4% (inactive).

**Q.** With `CC(C)(C)C(=O)Oc1ccc([N+](=O)[O-])cc1` as the compound, how does the growth inhibition read?
**A.** Its growth inhibition is 10.2% (inactive).

**Q.** For `Oc1ccc2ccccc2c1/C=C/c1ccc2c(Br)cc(Br)c(O)c2n1`, which growth inhibition is on record?
**A.** The growth inhibition was 65.3% (inactive).

**Q.** For `CCCCCCCCC(=O)NCO`, which growth inhibition is on record?
**A.** Its growth inhibition is -24.1% (inactive).

**Q.** With `Cc1c(NC(=S)NC(=O)c2ccc([N+](=O)[O-])cc2)c(=O)n(-c2ccccc2)n1C` as the compound, how does the growth inhibition read?
**A.** The growth inhibition was 18.6% (inactive).

**Q.** Which growth inhibition does the source give for `COc1cc2c(c(OC)c1OC)-c1ccc(SC)c(=O)cc1[C@@H](NC(=O)CCl)CC2` here?
**A.** The growth inhibition was 15.6% (inactive).

**Q.** Which growth inhibition does the source give for `CN1C=C(C(N)=O)Cc2ccsc21` here?
**A.** Its growth inhibition is -18.5% (inactive).

**Q.** With `CC1=CC(=C2C=C(C)C(=O)C(C)=C2)C=C(C)C1=O` as the compound, how does the growth inhibition read?
**A.** The growth inhibition was 14.2% (inactive).

**Q.** With `COC(=O)c1ccc(SCCC(=O)CN2C(=O)c3ccccc3C2=O)cc1` as the compound, how does the growth inhibition read?
**A.** Its growth inhibition is 27.8% (inactive).

**Q.** With `CCCCN(CCCC)CC(C(=O)Nc1ccc([N+](=O)[O-])cc1[N+](=O)[O-])/C(C)=N\NC(=S)NN` (centres undefined) as the compound, how does the growth inhibition read?
**A.** Its growth inhibition is 24.4% (inactive).

**Q.** Which growth inhibition does the source give for `Cc1cc2c(cc1Cl)SC(NNC1=NCCN1)=NS2(=O)=O` here?
**A.** Its growth inhibition is 9.95% (inactive).
